Measurements from ChEMBL document CHEMBL1201862, “PubChem BioAssay data set” (2004).
About 2,100 (0.53%) of roughly 400,000 compounds were called active. Not shown: some 14% with an inconclusive outcome. No rule for the calls is given here. For the sample, actives were picked, then their nearest neighbours and some compounds at random.

biological target: Ataxin-2 (Homo sapiens) (UniProt Q99700); experiment: qHTS for Inhibitors of ATXN expression.; format: functional
Sequence (Q99700 whole entry): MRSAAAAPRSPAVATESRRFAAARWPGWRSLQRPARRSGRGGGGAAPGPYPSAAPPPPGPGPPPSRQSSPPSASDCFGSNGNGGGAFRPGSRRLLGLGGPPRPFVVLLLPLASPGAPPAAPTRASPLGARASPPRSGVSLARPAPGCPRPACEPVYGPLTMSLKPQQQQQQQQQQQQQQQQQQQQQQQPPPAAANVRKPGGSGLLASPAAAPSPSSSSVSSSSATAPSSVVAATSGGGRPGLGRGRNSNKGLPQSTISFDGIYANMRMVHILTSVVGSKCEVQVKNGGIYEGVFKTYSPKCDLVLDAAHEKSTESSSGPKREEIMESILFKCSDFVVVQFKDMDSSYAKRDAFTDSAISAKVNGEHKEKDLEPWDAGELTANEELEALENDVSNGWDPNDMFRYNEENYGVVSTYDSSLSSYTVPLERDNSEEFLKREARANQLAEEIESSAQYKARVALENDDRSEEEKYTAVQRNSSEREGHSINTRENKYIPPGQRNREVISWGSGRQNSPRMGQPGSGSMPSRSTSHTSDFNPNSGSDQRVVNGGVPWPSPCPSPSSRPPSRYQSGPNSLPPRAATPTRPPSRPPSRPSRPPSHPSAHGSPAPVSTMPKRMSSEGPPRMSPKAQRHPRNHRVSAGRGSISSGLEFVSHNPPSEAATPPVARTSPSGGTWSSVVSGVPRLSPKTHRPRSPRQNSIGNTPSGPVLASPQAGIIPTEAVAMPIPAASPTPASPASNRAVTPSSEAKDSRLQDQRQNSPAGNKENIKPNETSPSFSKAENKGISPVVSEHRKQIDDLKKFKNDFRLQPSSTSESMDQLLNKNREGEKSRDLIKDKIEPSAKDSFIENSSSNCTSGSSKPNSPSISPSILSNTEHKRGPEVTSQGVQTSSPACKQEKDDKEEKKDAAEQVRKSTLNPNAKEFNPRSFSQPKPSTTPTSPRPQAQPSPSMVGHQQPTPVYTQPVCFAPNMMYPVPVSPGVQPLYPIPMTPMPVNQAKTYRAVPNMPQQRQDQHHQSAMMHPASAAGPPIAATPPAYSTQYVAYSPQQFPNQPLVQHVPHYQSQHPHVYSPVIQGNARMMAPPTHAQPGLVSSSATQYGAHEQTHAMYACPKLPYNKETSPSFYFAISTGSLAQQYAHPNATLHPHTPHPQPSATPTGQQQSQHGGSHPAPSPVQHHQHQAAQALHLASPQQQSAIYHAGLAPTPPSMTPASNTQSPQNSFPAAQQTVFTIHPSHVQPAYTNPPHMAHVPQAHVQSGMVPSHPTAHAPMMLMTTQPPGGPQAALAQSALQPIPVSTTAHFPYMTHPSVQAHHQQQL

| SMILES | Potency |
| --- | --- |
| C=CC[C@@H](CC(=O)N(CCO)Cc1ccccc1)C(=O)N[C@H](COC(=O)[C@@H](CC=C)CC(=O)OC(C)(C)C)c1ccccc1 | 31.6 µM (active) |
| CN(C)c1ccc(/C=N/NC(=O)c2ccccn2)cc1 | inactive |
| Nc1ccc2nn(-c3ccc(F)cc3)nc2c1 | inactive |
| Cc1ccc(NC2=C(Cl)C(=O)c3ccccc3C2=O)cc1 | 28.2 µM (active) |
| Cc1ccc2nc(NCC(N)=O)nc(-c3ccccc3)c2c1 | inactive |
| N=c1c(C(=O)NC2CCCCC2)cc2c(=O)n3ccccc3nc2n1CC1CCCO1 (centres undefined) | inactive |
| COc1ccccc1CNC(=O)Cc1cc(O)nc(O)n1 | inactive |
| Fc1ccc(C2=CC(c3ccc(Br)o3)n3ncnc3N2)cc1 (centres undefined) | inactive |
| Cc1cccn2c(=O)c3cc(C#N)/c(=N\C(=O)c4cccnc4)n(CC4CCCO4)c3nc12 (centres undefined) | inactive |
| O=[N+]([O-])c1ccccc1S(=O)(=O)N1CCN(Cc2ccccc2)CC1 | inactive |
| O=C(NCc1cccc(F)c1)c1cccc2c1C(=O)c1ccc(N3CCC(Cc4ccccc4)CC3)cc1S2(=O)=O | inactive |
| O=C(Nc1nc2n(n1)C(c1ccc(F)cc1)C=C(c1ccccc1)N2)c1ccc(Cl)cc1 (centres undefined) | inactive |
| O=C(CCCc1c[nH]c2ccccc12)Nc1ccc2ccccc2c1 | inactive |
| Nc1ccc2c(C(F)(F)F)cc(=O)oc2c1 | inactive |
| O=C(NCc1ccc2c(c1)OCO2)c1ccc(Cl)s1 | inactive |
| COc1ccc(S(=O)(=O)NCC2CCCN(C(=O)c3cccnc3)C2)cc1 (centres undefined) | inactive |
| COc1ccc(CC(=O)N2CCN(c3ccccc3)CC2)cc1 | inactive |
| Cc1ccc(C(=O)C2=C(O)C(=O)N(Cc3cccnc3)C2c2ccc(Cl)cc2)o1 (centres undefined) | inactive |
| COc1cc2c3nnc(-c4ccccc4)c-3cn(Cc3ccc(F)cc3)c2cc1OC | inactive |
| O=C(Nc1ccc2nc(-c3ccco3)c(-c3ccco3)nc2c1)NC1CC1 | inactive |
| CC(C)OC(=O)CSc1nnc(COc2ccc([N+](=O)[O-])cc2)n1C | inactive |
| CC1CCCCN1C(=O)COC(=O)c1cc(-c2cccs2)nn1-c1ccccc1 (centres undefined) | inactive |
| COC(=O)[C@]12CCCCC=C1N(CCC1=CCCCC1)C(=O)[C@H](CC(=O)N1CCN(C(=O)c3ccco3)CC1)C2 | 22.4 µM (active) |

| SMILES | Potency |
| --- | --- |
| COc1ccc(Nc2nc(N)c([N+](=O)[O-])c(NC3CCCCC3)n2)cc1 | 31.6 µM (active) |
| O=c1c2ccccc2[nH]c(=S)n1Cc1ccc2c(c1)OCO2 | inactive |
| CCOC(=O)C1CCCN(Cc2ccc(OCc3ccccc3)c(OC)c2)C1 (centres undefined) | inactive |
| C=CC(=O)/N=c1\sc2ccccc2n1-c1ccccc1 | 37.7 µM (active) |
| S=C(NCc1ccccc1)N/N=C/c1cccs1 | inactive |
| COc1ccc(S(=O)(=O)NCc2ccco2)cc1C(=O)N1CCOCC1 | inactive |
| Cc1c(CCOC(=O)C23CC4CC(CC(C4)C2)C3)sc[n+]1CC#N | 31.6 µM (active) |
| CCOC(=O)CSc1nnc2n(-c3ccccc3)c(=O)c3c4c(sc3n12)CC(C(C)(C)C)CC4 (centres undefined) | 35.5 µM (active) |
| C/C(=N/OC(=O)C1CC1)c1cc(-c2ccc(Cl)cc2)no1 | inactive |
| COc1cccc(C(C(=O)NC(C)(C)C)N(C(=O)CCC(=O)Nc2cc(C)on2)c2ccc3c(c2)OCCO3)c1OC (centres undefined) | inactive |
| CCOC(=O)C(C)Sc1cnccn1 (centres undefined) | inactive |
| CC(=O)c1ccccc1NC(=O)COC(=O)c1cc[n+]([O-])cc1 | inactive |
| Cc1cc(Nc2cccc(Cl)c2)nc2ccc(NC(=O)c3cncc(Br)c3)cc12 | inactive |
| CN1CCCC(OC(=O)c2cc(Cl)cc(Cl)c2)C1 (centres undefined) | inactive |
| COc1cc(C)c2sc3ccccc3c(=O)c2c1NCCN(C)C | 44.7 µM (active) |
| COc1ccc(C(=O)Nc2ccc(OCC(=O)N3CCOCC3)cc2)c(OC)c1OC | inactive |
| COc1cccc(/C=C2/CCC(CN(C)C)C2=O)c1 (centres undefined) | 9.47 µM (active) |
| Cc1cc(=O)n2c(n1)SCOC2 | inactive |
| CNc1ccc(N=Nc2cc[n+]([O-])cc2C)cc1C | 28.2 µM (active) |
| O=C(OCc1cn([C@H]2CN(CC3CCCCC3)[C@@H](c3ccc(Cl)cc3)C[C@@H]2O)nn1)c1ccccc1 | 35.5 µM (active) |
| COc1ccccc1N1CCN(C(=O)Cn2ncc3c2-c2cc(C)ccc2OC3)CC1 | 22.4 µM (active) |
| CCOc1ccccc1N(CC(=O)NCCSc1ccccn1)S(=O)(=O)c1ccccc1 | inactive |
| O=c1cc(-c2ccccc2)c2cc(Cl)c(O)c(CN3CCOCC3)c2o1 | inactive |

| SMILES | Potency |
| --- | --- |
| Nc1nc(-c2ccccc2)c(N=Nc2ccccc2Cl)s1 | 31.6 µM (active) |
| COc1ccc(C2CC(c3ccc(OC)cc3OC(C)=O)=NN2C(=O)c2ccccc2)cc1 (centres undefined) | inactive |
| CC1(C)Cc2nc(Cl)c(C(N)=O)cc2CO1 | inactive |
| CCCCCCc1cc2cc(C(=O)NC)c(=N)oc2cc1O | inactive |
| CCOC(=O)c1sc(-c2cccc(C(F)(F)F)c2)nc1O | inactive |
| O=C(c1ccccc1)c1ccsc1C(=O)c1ccccc1 | inactive |
| CCOC(CN=c1nc(N(C)C)ss1)OCC | 29.9 µM (active) |
| Cc1nn(Cc2ccccc2Cl)c(Cl)c1/C=C/C(=O)OCC(=O)NC1CCS(=O)(=O)C1 (centres undefined) | inactive |
| Cc1ccc2nc3c(cc(C(=O)NC4CCS(=O)(=O)C4)n3Cc3ccccc3)c(=O)n2c1 (centres undefined) | inactive |
| O=C(O)COc1ccc(/C=C/c2nc3ccc([N+](=O)[O-])cc3s2)cc1 | inactive |
| COCCNc1oc(/C=C/c2ccccc2)nc1C#N | inactive |
| O=C(CCNC(=O)c1ccccc1)Nc1nc2ccccc2s1 | inactive |
| CN(C)c1ncc(C2=C(Cl)C(=O)C(N3CCCC3)=C(Cl)C2=O)s1 | 25.1 µM (active) |
| COCCCn1c(=N)c(C(=O)NC2CCCCC2)cc2c(=O)n3ccccc3nc21 | inactive |
| COc1ccc(OC)c(/N=C/c2c(O)oc3ccccc3c2=O)c1 | inactive |
| O=C(CCl)Nc1ccc2c(c1)OCO2 | 22.4 µM (active) |
| CC(C)OC(=O)CSc1nc(Cc2ccccc2)nc2ccccc12 | inactive |
| CCOc1ccc2nc(C)cc(Nc3cccc([N+](=O)[O-])c3)c2c1 | 39.8 µM (active) |
| Nc1c(C(=O)N/N=C/c2ccccc2Cl)oc2nc(-c3ccccc3)cc(-c3ccco3)c12 | inactive |
| Cc1ccc2nc(Cl)c(C#N)cc2c1 | inactive |
| CCOC(=O)N1CCN(C(=O)CSc2nc(O)c3cnn(-c4ccc(C)cc4)c3n2)CC1 | inactive |
| COc1ccc(C2=CC(c3ccc(OC)c(OC)c3)n3nnnc3N2)c(OC)c1 (centres undefined) | inactive |
| COc1ccc(-n2c(N)c(C(=O)NCC3CCCO3)c3nc4ccccc4nc32)c(OC)c1 (centres undefined) | inactive |
